# Results: PubChem BioAssay (NCATS)
# Records with an inconclusive call do not appear. The source made the active and inactive calls. Unless noted, the call rests on the fitted dose curve.
# Legend:
# [1] = target: Bile acid receptor (Homo sapiens) (UniProt Q96RI1); experiment: qHTS assay for small molecule agonists of farnesoid X receptor signaling (AID 588527); conditions: HEK293T FXR-UAS-bla, beta-lactamase ratio, 16 h; activation: stronger effect = higher value;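 further: series mostly up to about 77 µM; 0% = vehicle basal and 100% = reference agonist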
# Chain of Bile acid receptor (Homo sapiens) (Q96RI1 whole entry, looked up): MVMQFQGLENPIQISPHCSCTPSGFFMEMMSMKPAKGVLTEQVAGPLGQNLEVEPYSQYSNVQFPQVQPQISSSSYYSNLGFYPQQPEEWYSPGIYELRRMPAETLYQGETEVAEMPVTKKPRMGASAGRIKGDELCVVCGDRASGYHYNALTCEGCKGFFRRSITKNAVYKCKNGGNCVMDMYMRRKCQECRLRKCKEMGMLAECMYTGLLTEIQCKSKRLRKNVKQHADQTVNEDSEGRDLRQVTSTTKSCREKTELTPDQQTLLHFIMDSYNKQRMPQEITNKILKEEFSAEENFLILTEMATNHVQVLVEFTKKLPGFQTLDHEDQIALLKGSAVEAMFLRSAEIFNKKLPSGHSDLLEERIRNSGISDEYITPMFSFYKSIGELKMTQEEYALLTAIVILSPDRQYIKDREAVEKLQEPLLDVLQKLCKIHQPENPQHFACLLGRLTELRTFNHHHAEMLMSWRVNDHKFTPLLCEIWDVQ
# Summary of the method: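 Quantitative HTS used FXR-UAS-bla HEK293T cells with 16 h compound incubation at 37 C. EC50 values came from concentration-response curves normalized to chenodeoxycholic acid.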
# [2] = target: Glucocorticoid receptor (Homo sapiens) (UniProt P04150); experiment: qHTS assay for small molecule agonists of glucocorticoid receptor signaling (AID 588532; active means well fitted curve in the direction sought with a large enough effect in the signal ratio, with a control signal flat; the % refers to the signal ratio;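 further: 100% = dexamethasone at 0.1 µM and 0% = DMSO only wells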); conditions: HeLa MMTV-bla, beta-lactamase ratio, agonist, 18 h; activation: stronger effect = higher value, percent of dexamethasone control, DMSO zero
# Chain of Glucocorticoid receptor (Homo sapiens) (P04150 whole entry, looked up): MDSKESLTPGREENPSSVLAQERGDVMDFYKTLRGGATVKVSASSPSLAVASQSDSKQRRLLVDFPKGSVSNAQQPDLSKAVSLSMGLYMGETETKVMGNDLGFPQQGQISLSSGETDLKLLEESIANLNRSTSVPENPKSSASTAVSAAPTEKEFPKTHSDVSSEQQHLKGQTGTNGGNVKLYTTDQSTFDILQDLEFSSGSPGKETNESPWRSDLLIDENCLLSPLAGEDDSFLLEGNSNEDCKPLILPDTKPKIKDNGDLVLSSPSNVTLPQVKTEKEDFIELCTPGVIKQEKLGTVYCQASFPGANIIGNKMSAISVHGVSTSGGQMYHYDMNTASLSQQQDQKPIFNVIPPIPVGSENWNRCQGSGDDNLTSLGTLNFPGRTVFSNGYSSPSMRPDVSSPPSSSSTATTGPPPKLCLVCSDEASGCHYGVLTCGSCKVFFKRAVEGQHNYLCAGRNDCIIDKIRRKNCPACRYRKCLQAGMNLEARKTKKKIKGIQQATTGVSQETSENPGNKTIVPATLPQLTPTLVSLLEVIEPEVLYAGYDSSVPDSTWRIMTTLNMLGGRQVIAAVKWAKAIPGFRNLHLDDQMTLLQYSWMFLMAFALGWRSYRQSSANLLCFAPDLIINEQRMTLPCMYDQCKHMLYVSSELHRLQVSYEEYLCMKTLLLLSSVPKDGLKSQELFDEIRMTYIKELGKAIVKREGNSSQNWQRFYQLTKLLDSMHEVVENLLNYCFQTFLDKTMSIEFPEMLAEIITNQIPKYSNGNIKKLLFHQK
# Summary of the method: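 Using MMTV-bla HeLa cells in medium with 1% stripped FBS and 25 mM HEPES, compounds were titrated and incubated overnight-length (18 h). Beta-lactamase cleavage of CCF4 was quantified by dual-emission fluorescence.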
# [3] = target: Glucocorticoid receptor (Homo sapiens) (UniProt P04150); experiment: qHTS assay for small molecule antagonists of glucocorticoid receptor signaling (AID 588533; active means well fitted inhibition curve with a large enough effect in the signal ratio, with a control signal flat, not every such curve was filed as active; the % refers to the signal ratio;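 further: cells stimulated with 2 nM dexamethasone as agonist; on the % scale 0 is the no-effect control and ±100 the full control effect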)
# Summary of the method: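 Antagonist-mode qHTS: compound titrations added to GRE-bla HeLa cells, then dexamethasone 2 nM final; 18 h, 37 C. CCF4 FRET fluorescence normalized to dexamethasone and DMSO; IC50 from Hill fit.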
# [4] = qHTS assay for small molecule antagonists of peroxisome proliferator-activated receptor delta signaling (AID 588535; active means well fitted inhibition curve with a large enough effect in the signal ratio, with a control signal flat, not every such curve was filed as active; the % refers to the signal ratio;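 on max response: cells co-treated with a PPAR-delta agonist as stimulator during compound exposure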); conditions: HEK293T PPARd-UAS-bla, beta-lactamase FRET ratio, 18 h; 460 nm channel
# Summary of the method: (§1)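 Titrations were run on PPAR-delta-UAS-bla HEK293T cells in charcoal/dextran-stripped serum, incubated 18 h at 37 C. CCF4 fluorescence (460/530 nm) after 2 h RT; Hill equation yields IC50 and maximal response.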
# [5] = target: Peroxisome proliferator-activated receptor delta (Homo sapiens) (UniProt Q03181); experiment: as above
# Chain of Peroxisome proliferator-activated receptor delta (Homo sapiens) (Q03181 whole entry, looked up): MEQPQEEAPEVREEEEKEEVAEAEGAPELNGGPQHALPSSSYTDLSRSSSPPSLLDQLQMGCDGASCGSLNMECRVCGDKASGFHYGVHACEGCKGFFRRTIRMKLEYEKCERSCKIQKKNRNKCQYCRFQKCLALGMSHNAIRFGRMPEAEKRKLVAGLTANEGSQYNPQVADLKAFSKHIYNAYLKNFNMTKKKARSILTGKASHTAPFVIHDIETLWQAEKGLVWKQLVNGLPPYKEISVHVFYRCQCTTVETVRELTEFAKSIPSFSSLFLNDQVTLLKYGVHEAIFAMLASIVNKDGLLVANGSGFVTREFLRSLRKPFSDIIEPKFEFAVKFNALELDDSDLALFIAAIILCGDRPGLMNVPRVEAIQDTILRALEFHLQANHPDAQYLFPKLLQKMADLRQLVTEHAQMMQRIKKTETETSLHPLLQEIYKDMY
# Summary of the method: as §1
# [6] = qHTS assay for small molecule agonists of retinoid X receptor alpha signaling (AID 588544); conditions: HEK293T RXRa-UAS-bla, beta-lactamase reporter, 18 h; 530 nm emission;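 on activation: 0% = DMSO basal wells and 100% = reference agonist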
# [7] = target: Retinoic acid receptor RXR-alpha (Homo sapiens) (UniProt P19793); experiment: as above
# Chain of Retinoic acid receptor RXR-alpha (Homo sapiens) (P19793 whole entry, looked up): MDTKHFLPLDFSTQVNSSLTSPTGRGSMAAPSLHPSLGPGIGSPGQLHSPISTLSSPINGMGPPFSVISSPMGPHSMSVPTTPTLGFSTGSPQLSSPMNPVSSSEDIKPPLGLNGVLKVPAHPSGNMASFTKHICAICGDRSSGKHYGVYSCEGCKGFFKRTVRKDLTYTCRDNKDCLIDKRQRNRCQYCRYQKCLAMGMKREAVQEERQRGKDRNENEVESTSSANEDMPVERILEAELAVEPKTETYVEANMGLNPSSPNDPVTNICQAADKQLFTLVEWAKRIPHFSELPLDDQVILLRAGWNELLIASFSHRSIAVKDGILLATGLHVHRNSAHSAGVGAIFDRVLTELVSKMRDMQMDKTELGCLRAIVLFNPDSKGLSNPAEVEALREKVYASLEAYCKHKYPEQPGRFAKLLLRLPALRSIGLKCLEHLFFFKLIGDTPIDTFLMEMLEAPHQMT
# [8] = target: Thyroid hormone receptor beta (Homo sapiens) (UniProt P10828); experiment: qHTS assay for small molecule agonists of thyroid hormone receptor beta signaling (AID 588545);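 further: 0% = DMSO only and 100% = 10 nM T3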
# Chain of Thyroid hormone receptor beta (Homo sapiens) (P10828 whole entry, looked up): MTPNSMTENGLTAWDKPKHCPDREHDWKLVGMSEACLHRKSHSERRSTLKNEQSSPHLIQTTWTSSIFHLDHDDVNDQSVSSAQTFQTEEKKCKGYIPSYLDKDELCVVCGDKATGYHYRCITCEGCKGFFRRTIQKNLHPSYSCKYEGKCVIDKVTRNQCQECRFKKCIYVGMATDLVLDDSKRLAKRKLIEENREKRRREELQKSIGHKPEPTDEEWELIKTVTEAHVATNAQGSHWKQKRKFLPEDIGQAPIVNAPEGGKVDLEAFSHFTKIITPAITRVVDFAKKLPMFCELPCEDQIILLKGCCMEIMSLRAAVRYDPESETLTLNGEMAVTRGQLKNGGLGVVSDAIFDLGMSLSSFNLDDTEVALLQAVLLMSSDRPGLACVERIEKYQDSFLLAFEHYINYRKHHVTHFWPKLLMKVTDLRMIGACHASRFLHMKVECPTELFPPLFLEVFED
# Summary of the method: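 TR-UAS-bla GripTite HEK 293 cells (2500/well, medium with 2% charcoal/dextran FBS) were treated in agonist mode for 18 h at 37 C, titrated. Beta-lactamase was read by CCF4 ratio after 2 h; normalized to 10 nM T3 (100%) and DMSO, Hill-fitted for EC50 and efficacy.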
# [9] = qHTS assay for small molecule agonists of the antioxidant response element (ARE) signaling pathway (AID 651741; active means well fitted activation curve with a large enough effect in the signal ratio; the % refers to the signal ratio; further: potency means the concentration at half of the fitted maximal effect; on activation: % of control where 0% means no effect)
# Summary of the method: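 Beta-lactamase reporter under ARE control in HepG2 cells, 2,000 per well, was induced by 16 h compound treatment at 37 C. Read-out was fluorescence from LiveBLAzer B/G FRET substrate after 2 h at room temperature.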
# [10] = qHTS assay for small molecule activators of the p53 signaling pathway (AID 651743; active means well fitted activation curve with a large enough effect in the signal ratio, not every such curve was filed as active; the % refers to the signal ratio; further: series mostly up to about 92 µM; % of control where 0% means no effect); conditions: HCT-116 p53RE-bla, beta-lactamase FRET ratio, 16 h; activation: stronger effect = higher value
# Summary of the method: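 After 16 hours compound treatment at 37 C, HCT-116 cells stably expressing p53RE-driven beta-lactamase were loaded with LiveBLAzer B/G FRET substrate for 2 hours at room temperature. Fluorescence intensity served as the p53 activation read-out.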
# [11] = qHTS assay for small molecule activators of the nuclear factor-kappa B (NF-kB) signaling pathway (AID 651749; active means well fitted activation curve with a large enough effect in the signal ratio; the % refers to the signal ratio; further: series mostly up to about 77 µM; % of control where 0% means no effect); conditions: NF-kB-bla ME-180 cells, beta-lactamase FRET ratio, 16 h; activation: stronger effect = higher value
# Summary of the method: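 Activation measured after 16 hr compound treatment at 37C, 5% CO2, of 2,000 ME-180 cells/well stably expressing an NF-kB response element–driven beta-lactamase reporter, via FRET-disruption fluorescence.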
# [12] = qHTS assay for environmental chemicals that activate the Aryl hydrocarbon Receptor (AhR) signaling pathway (AID 651777; active means well fitted curve in the direction sought with a large enough effect; an effect the other way counts as inactive or inconclusive; further: % of control where 0% means no effect; nearly all actives have a fitted effect of over 15% in size); conditions: 1A2-DRE human hepatoma cells, luciferase, 24 h; activation: stronger effect = higher value
# Summary of the method: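 Quantitative HTS in stably transfected human liver-derived cells whose luciferase gene sits downstream of the CYP1A2 promoter and dioxin response element. After 24 hr exposure at 37 C, One-Glo luminescence was measured.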
# [13] = target: Peroxisome proliferator-activated receptor alpha (Homo sapiens) (UniProt Q07869); experiment: qHTS assay for small molecule agonists of the peroxisome proliferator-activated receptor alpha (PPARalpha) signaling pathway (AID 651778; active means well fitted curve in the direction sought with a large enough effect; an effect the other way counts as inactive or inconclusive; further: % of control where 0% means no effect); conditions: PathHunter PPARalpha complementation, chemiluminescence, 6 h; max response: stronger effect = higher value
# Chain of Peroxisome proliferator-activated receptor alpha (Homo sapiens) (Q07869 whole entry, looked up): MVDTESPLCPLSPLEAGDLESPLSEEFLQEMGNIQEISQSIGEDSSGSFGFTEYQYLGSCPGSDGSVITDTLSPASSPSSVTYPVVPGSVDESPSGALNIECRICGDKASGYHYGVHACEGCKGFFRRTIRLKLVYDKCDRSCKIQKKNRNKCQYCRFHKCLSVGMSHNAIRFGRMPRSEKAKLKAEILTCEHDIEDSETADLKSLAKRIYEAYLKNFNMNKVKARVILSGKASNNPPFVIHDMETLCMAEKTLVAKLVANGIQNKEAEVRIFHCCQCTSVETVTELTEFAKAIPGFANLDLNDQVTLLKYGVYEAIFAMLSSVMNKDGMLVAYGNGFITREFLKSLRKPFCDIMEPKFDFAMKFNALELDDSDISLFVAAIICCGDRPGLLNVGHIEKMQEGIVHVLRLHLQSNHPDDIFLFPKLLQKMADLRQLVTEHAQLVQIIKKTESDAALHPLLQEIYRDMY
# Summary of the method: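 Chemiluminescence from complemented enzyme reported PPARalpha activation in cells after 6 hr of compound treatment at 37 C. The detection reagent was incubated for 60 min at room temperature, and compounds were scored as agonists.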
# [14] = qHTS assay for small molecule agonists of the antioxidant response element (ARE) signaling pathway measured by Nrf2-dependant transcriptional activity (AID 720636; active means well fitted curve in the direction sought with a large enough effect in the repeat runs; an effect the other way counts as inactive or inconclusive; further: potency means the concentration at half of the fitted maximal effect; on activation: % of control where 0% means no effect)
# Summary of the method: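 Quantitative HTS format in HepG2 cells stably expressing an ARE-luciferase reporter; 16 hr compound treatment at 37 C, luciferase signal detected with ONE-Glo.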
# [15] = qHTS assay for small molecule agonists of the antioxidant response element (ARE) signaling pathway measured by Nrf2-dependant transcriptional activity - cell viability counter screen (AID 720653; active means well fitted curve in the direction sought with a large enough effect in the repeat runs; an effect the other way counts as inactive or inconclusive; further: on the % scale 0 is the no-effect control and ±100 the full control effect); conditions: ARE-bla HepG2 viability, CellTiter-Glo ATP luminescence, 16 h; max response: stronger effect = lower value
# Summary of the method: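 Cytotoxicity counter screen: intracellular ATP quantified by CellTiter-Glo luminescence in the same ARE-bla HepG2 plates, after 16 h compound exposure and a 2 h beta-lactamase substrate step.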
# [16] = qHTS assay for cell viability of HEK293 cells (AID 743288; active means well fitted curve in the direction sought with a large enough effect; an effect the other way counts as inactive or inconclusive; further: nearly all actives have a fitted effect of over 50% in size; further: potency means the concentration at half of the fitted maximal effect); conditions: ATP luminescence (CellTiter-Glo), 18 h; max response: stronger effect = lower value
# Summary of the method: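 Quantitative high-throughput screen: compounds were pinned onto parental HEK293 cells (2,000 per well) after a minimum 5 h settling at 37 C, incubated 18 h at 37 C, and intracellular ATP measured by luciferase luminescence.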
# [17] = qHTS assay for cell viability of the p53RE-bla HCT-116 cell line (AID 743292; active means well fitted curve in the direction sought with a large enough effect; an effect the other way counts as inactive or inconclusive; further: nearly all actives have a fitted effect of over 55% in size; further: potency means the concentration at half of the fitted maximal effect)
# Summary of the method: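 Viability of compound-treated p53RE-bla HCT-116 cells is taken from ATP-dependent luciferase luminescence. Treatment lasts 16 h at 37 C after a 5 h settling period; detection follows 30 min at room temperature.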
# [18] = target: Nuclear receptor subfamily 1 group I member 2 (Rattus norvegicus) (UniProt Q9R1A7); experiment: qHTS assay for small molecule activators of the rat pregnane X receptor (rPXR) signaling pathway (AID 651751; call rule not given here; further: 0% is about no effect); conditions: rPXR reporter cells, luciferase (One-Glo), 24 h
# Chain of Nuclear receptor subfamily 1 group I member 2 (Rattus norvegicus) (Q9R1A7 whole entry, looked up): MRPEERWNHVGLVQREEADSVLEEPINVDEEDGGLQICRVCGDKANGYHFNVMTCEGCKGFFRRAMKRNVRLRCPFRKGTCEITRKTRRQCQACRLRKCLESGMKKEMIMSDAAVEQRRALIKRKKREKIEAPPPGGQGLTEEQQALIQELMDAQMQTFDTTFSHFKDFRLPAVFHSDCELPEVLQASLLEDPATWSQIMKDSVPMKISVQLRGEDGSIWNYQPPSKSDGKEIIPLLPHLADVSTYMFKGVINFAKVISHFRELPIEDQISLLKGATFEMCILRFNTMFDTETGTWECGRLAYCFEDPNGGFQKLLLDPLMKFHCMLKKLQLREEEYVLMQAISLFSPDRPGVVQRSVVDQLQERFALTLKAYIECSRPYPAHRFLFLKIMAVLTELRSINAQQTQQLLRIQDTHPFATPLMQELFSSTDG
# [19] = target: Peroxisome proliferator-activated receptor delta (Homo sapiens) (UniProt Q03181); experiment: qHTS assay for small molecule agonists of peroxisome proliferator-activated receptor delta signaling (AID 588534);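 further: 0% = DMSO basal wells and 100% = positive control agonist at 10 µM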
# Summary of the method: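 Agonist-mode qHTS; reporter cells, 5 hrs 37 C pre-incubation; compound titration, 18 hrs 37 C; CCF4 dye, 2 hrs RT; fluorescence read. EC50/efficacy via Hill fit.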
# [20] = target: Peroxisome proliferator-activated receptor gamma (Homo sapiens) (UniProt P37231); experiment: qHTS assay for small molecule agonists of peroxisome proliferator-activated receptor gamma signaling (AID 588536; active means well fitted curve in the direction sought with a large enough effect in the signal ratio, with a control signal flat, not every such curve was filed as active; the % refers to the signal ratio;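 further: 0% = DMSO basal wells and 100% = rosiglitazone at 2 µM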)
# Chain of Peroxisome proliferator-activated receptor gamma (Homo sapiens) (P37231 whole entry, looked up): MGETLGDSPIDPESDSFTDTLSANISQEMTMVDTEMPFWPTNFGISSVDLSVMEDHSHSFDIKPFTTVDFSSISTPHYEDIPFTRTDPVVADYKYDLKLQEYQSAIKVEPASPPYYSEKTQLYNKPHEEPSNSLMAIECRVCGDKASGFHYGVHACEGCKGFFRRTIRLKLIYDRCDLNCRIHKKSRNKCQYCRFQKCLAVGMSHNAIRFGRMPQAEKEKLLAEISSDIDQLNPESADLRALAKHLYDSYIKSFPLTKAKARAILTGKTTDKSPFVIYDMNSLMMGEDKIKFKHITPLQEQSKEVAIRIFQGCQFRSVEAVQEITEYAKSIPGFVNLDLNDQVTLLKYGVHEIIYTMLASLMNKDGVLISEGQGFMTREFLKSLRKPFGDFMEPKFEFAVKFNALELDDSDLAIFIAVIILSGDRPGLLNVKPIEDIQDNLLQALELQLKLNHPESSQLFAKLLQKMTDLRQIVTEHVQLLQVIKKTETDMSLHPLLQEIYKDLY
# Summary of the method: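 Using GeneBLAzer HEK293 cells, response was quantified by CCF4 fluorescence and normalized between basal DMSO (0%) and rosiglitazone 2 uM (100%); curves yielded half-maximal stimulation concentration and efficacy.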
# [21] = target: Vitamin D3 receptor (Homo sapiens) (UniProt P11473); experiment: qHTS assay for small molecule antagonists of vitamin D receptor signaling (AID 588541);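 further: receptor activated by calcitriol during compound treatment; series mostly up to about 77 µM; on the % scale 0 is the no-effect control and ±100 the full control effect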
# Chain of Vitamin D3 receptor (Homo sapiens) (P11473 whole entry, looked up): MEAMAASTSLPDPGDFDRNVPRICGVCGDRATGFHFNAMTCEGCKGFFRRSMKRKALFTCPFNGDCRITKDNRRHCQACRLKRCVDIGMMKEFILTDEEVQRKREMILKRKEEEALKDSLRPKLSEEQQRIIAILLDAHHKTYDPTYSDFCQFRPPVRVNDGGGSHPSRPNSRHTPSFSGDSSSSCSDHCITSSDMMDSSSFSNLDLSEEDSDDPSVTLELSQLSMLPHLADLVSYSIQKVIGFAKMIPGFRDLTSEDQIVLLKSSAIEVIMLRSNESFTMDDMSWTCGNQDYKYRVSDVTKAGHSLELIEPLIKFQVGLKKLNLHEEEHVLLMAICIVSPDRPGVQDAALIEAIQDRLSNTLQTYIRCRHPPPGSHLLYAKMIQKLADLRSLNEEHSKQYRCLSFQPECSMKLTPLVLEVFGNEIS
# Summary of the method: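 Antagonist-mode beta-lactamase reporter assay: HEK293T VDR-UAS-bla cells were exposed to titrated compound alongside 1-alpha,25-dihydroxyvitamin D3 at 3 nM final for 16 h. Values were normalized to the 50 nM agonist control and DMSO basal, with IC50 and efficacy from Hill equation fits.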
# [22] = target: Vitamin D3 receptor (Homo sapiens) (UniProt P11473); experiment: qHTS assay for small molecule agonists of vitamin D receptor signaling (AID 588543);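 further: 0% = DMSO basal and 100% = reference agonist control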
# Summary of the method: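 qHTS in agonist mode: compound titrations stimulate a VDR-driven β-lactamase reporter in HEK293T cells over 16 h at 37 °C. Response normalized to 50 nM 1α,25-dihydroxyvitamin D3 = 100%, DMSO = 0%; Hill fitting gives EC50 and maximal response.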
# [23] = qHTS assay for small molecule antagonists of retinoid X receptor alpha signaling (AID 588546; active means well fitted inhibition curve with a large enough effect in the signal ratio, with a control signal flat, not every such curve was filed as active; the % refers to the signal ratio; further: potency means the concentration at half of the fitted maximal effect); conditions: HEK293T RXRa-UAS-bla, beta-lactamase ratio, antagonist mode; measured here: W530 green channel, cytotoxicity proxy
# Summary of the method: (§2)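 Beta-lactamase reporter inhibition, read as CCF4 fluorescence ratio (ex 405, em 460/530 nm) after 2 h at RT. HEK293T UAS-bla cells, 2500/well, were stimulated with 9-cis-RA at 500 or 100 nM final alongside test compound for 18 h at 37 C.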
# [24] = target: Retinoic acid receptor RXR-alpha (Homo sapiens) (UniProt P19793); experiment: as above; conditions: HEK293T RXRa-UAS-bla, beta-lactamase ratio, antagonist mode
# Summary of the method: as §2
# [25] = target: Thyroid hormone receptor beta (Homo sapiens) (UniProt P10828); experiment: qHTS assay for small molecule antagonists of thyroid hormone receptor beta signaling (AID 588547; active means well fitted inhibition curve with a large enough effect in the signal ratio, with a control signal flat, not every such curve was filed as active; the % refers to the signal ratio;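 further: cells stimulated with 0.4 nM T3 agonist during compound exposure; series mostly up to about 77 µM; on the % scale 0 is the no-effect control and ±100 the full control effect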); conditions: TR-UAS-bla HEK293, beta-lactamase ratio, antagonist mode, 18 h
# Summary of the method: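 Inhibition of T3-driven (0.4nM final) beta-lactamase reporter activity was measured over 0.59 nM to 92 uM compound after 18 h at 37 C. The cells were GripTite HEK293 TR-UAS-bla in charcoal/dextran-stripped serum, with CCF4 ratio read-out and IC50 from Hill fits.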
# [26] = qHTS assay for small molecule activators of the human pregnane X receptor (PXR) signaling pathway (AID 720659; call rule not given here; further: 0% is about no effect)
smiles,measurement,setting,value
O=C(O)[C@@H]1[C@H](C(=O)O)[C@@]2(Cl)C(Cl)=C(Cl)[C@]1(Cl)C2(Cl)Cl,activation,[1],7.2% (inactive)
same,activation,[2],-1.44% (inactive)
same,Potency,[3],inactive
same,max response,[4],2.51%
same,Potency,[5],inactive
same,max response,[6],-1.73%
same,Potency,[7],inactive
same,Potency,[8],inactive
same,Potency,[9],inactive
same,activation,[10],-1.67% (inactive)
same,activation,[11],-0.556% (inactive)
same,activation,[12],1.48% (inactive)
same,max response,[13],0.99% (inactive)
same,Potency,[14],inactive
same,max response,[15],-22.8% (inactive)
same,max response,[16],-18.3% (inactive)
same,Potency,[17],inactive
same,max response,[18],4.23% (inactive)
O=P(Oc1ccccc1)(Oc1ccccc1)Oc1ccccc1,activation,[1],1.95% (inactive)
same,activation,[2],6.86% (inactive)
same,Potency,[3],inactive
same,outcome,[19],inactive
same,max response,[4],29%
same,Potency,[5],inactive
same,Potency,[20],inactive
same,Potency,[21],inactive
same,outcome,[22],inactive
same,Potency,[8],inactive
same,max response,[23],0.157%
same,max response,[24],-15.3% (inactive)
same,activity change % (negative = inhibition),[25],-5.53% (inactive)
same,activation,[10],-5.18% (inactive)
same,activation,[11],-2% (inactive)
same,activation,[12],2.98% (inactive)
same,max response,[13],-0.776% (inactive)
same,Potency,[14],inactive
same,max response,[15],-2.38% (inactive)
same,max response,[16],-15.7% (inactive)
same,Potency,[17],inactive
CC(C)OB(OC(C)C)OC(C)C,activation,[1],-0.77% (inactive)
CCCCCCCCCC[N+](C)(C)Cc1ccccc1,activation,[1],3.15% (inactive)
CS/C(=N\O)C(=O)N(C)C,activation,[1],-1.99% (inactive)
CCCCNS(=O)(=O)c1ccccc1,activation,[1],2.61% (inactive)
CCOP(=S)(OCC)SCn1nnc2ccccc2c1=O,activation,[1],3.29% (inactive)
same,activation,[2],9.79% (inactive)
same,outcome,[19],inactive
same,max response,[4],7.16%
same,Potency,[5],inactive
same,Potency,[20],inactive
same,Potency,[21],inactive
same,Potency,[8],inactive
same,max response,[23],30.8%
same,Potency,[24],39.8 µM (active)
same,activity change % (negative = inhibition),[25],-2.51% (inactive)
same,Potency,[9],54.5 µM (active)
same,activation,[10],2.43% (inactive)
same,activation,[11],-3.08% (inactive)
same,activation,[12],6.1% (inactive)
same,max response,[13],-0.264% (inactive)
same,Potency,[14],inactive
same,max response,[15],-19.9% (inactive)
same,Potency,[17],inactive
Nc1ccc(N)c(Cl)c1,activation,[1],-0.837% (inactive)
O=C(Nc1ccccc1)c1cc(Cl)ccc1O,activation,[1],1.59% (inactive)
CCO[Si](CCC#N)(OCC)OCC,activation,[1],0.364% (inactive)
O=[N+]([O-])c1ccc(O)cc1C(F)(F)F,activation,[1],-0.0736% (inactive)
CC(C)C[C@H](NC(=O)OCC1c2ccccc2-c2ccccc21)C(=O)O,activation,[1],-0.845% (inactive)
CCCCOC(=O)/C=C\C(=O)OCCCC,activation,[1],-3.9% (inactive)
CC(=O)c1cccc([N+](=O)[O-])c1,activation,[1],-1.11% (inactive)
Cc1ccc(O)c(N)c1,activation,[1],-0.664% (inactive)
C1CC[CH]([Sn]([CH]2CCCCC2)[CH]2CCCCC2)CC1,activation,[1],0.852% (inactive)
same,activation,[2],-10.4% (inactive)
same,Potency,[3],inactive
same,Potency,[9],19.3 µM (active)
same,activation,[10],-8.17% (inactive)
same,activation,[12],3.62% (inactive)
same,max response,[13],-0.731% (inactive)
same,Potency,[14],13.7 µM (active)
same,Potency,[16],31.6 µM (active)
same,Potency,[17],39.8 µM (active)
same,outcome,[26],inactive
BrC/C=C/CBr,activation,[1],1.2% (inactive)
CCCCCCCC(=O)Oc1c(Br)cc(C#N)cc1Br,activation,[1],1.95% (inactive)
C[Si](Cl)(Cl)[Si](C)(Cl)Cl,activation,[1],5.31% (inactive)
O=C(O)c1ccccc1[N+](=O)[O-],activation,[1],-1.37% (inactive)
OCC(CO)(CO)COCC(CO)(CO)CO,activation,[1],-6.39% (inactive)
CCOCCO,activation,[1],0.436% (inactive)
FB(F)F,activation,[1],0.812% (inactive)
